Laboratory results published in PubChem BioAssay AID652016 (National Center for Advancing Translational Sciences (NCATS), 2013).
Results filed as inconclusive are left out. The source made the active and inactive calls. Calls come from the whole dose curve; as a rule, active = well fitted inhibition curve with a large enough effect; inconclusive = small, poorly fitted or top-dose-only effect; inactive = flat fitted curve, though single readings scatter.

The compounds below were run against Luciferin 4-monooxygenase (Photinus pyralis) (UniProt P08659) (assay: qHTS Assay for Inhibitors of Firefly Luciferase from the GSK Published Protein Kinase Inhibitor Set). Settings: purified firefly luciferase, luminescence inhibition; series mostly up to 57.5 µM.
Chain of Luciferin 4-monooxygenase (Photinus pyralis) (P08659 whole entry, looked up): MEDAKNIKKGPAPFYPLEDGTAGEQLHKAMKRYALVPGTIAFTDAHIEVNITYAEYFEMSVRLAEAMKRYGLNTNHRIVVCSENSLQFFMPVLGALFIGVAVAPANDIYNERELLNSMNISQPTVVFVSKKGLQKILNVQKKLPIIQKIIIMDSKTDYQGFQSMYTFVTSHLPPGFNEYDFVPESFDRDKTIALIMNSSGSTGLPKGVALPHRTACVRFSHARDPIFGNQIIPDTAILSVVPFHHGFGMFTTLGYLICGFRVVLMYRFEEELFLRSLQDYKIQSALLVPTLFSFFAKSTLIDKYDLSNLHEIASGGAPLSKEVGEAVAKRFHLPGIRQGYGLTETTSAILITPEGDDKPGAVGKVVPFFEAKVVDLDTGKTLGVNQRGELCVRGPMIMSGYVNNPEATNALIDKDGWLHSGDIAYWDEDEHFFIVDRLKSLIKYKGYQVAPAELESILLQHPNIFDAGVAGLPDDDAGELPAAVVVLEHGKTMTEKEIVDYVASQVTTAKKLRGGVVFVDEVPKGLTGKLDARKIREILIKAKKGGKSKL
Text: FLuc (firefly luciferase) is the prototypical bioluminescent reporter gene from Photinus pyralis.[1] The enzyme catalyzes the oxidation luciferin via luciferin-AMP to produce light. FLuc is used in cell-based reporter gene-based assays for screening small molecule chemical libraries. However, small molecule luciferase inhibitors present in most large chemical libraries are often enriched in the output of high throughput screens using this reporter sometimes complicating interpretation and candidate selection.
RLuc is a bioluminescent reporter gene luciferase from Renilla reniformis, also known as the sea pansy. RLuc uses the luciferin substrate coelenterazine. RLuc is often used in combination with the nonhomologous luciferase FLuc (firefly luciferease) as a trasfection or pathway normalization control. Recently, non-homologous reporters have been described for high throughput screening 'coincidence' reporter gene strategies.
1. Fan F, Wood KV (2007) Bioluminescent assays for high-throughput screening. Assay Drug Dev Technol 5: 127-136.
2. Thorne N, Inglese J, Auld DS (2010) Illuminating insights into firefly luciferase and other bioluminescent reporters used in chemical biology. Chem Biol 17: 646-657.
3. […] Chem Biol 19: 1060-1072.
4. Michelini E, Cevenini L, Mezzanotte L, Coppa A, Roda A (2010) Cell-based assays: fuelling drug discovery. Anal Bioanal Chem 398: 227-238.
5. Cheng KC, Inglese J (2012) A coincidence reporter-gene system for high-throughput screening. Nat Methods 9: 937.
Biochemical firefly luciferase enzyme assay
NCGC Assay Protocol Summary:
Reagents: 50mM Tris acetate, pH 7.5; 10mM Mg acetate; 10uM D-luciferin (Sigma #L9504); 10uM ATP; 0.01% Tween-20; 0.05% BSA; 10nM P. pyralis luciferase (Sigma #L9506)
Control compounds used were two known firefly luciferase inhibitors (compounds (2) and (5) in Auld et al., 2010), and DMSO.
Three microliters containing firefly luciferase substrates in buffer (final concentrations: 50mM Tris acetate, pH 7.5, 10mM Mg acetate, 0.01% Tween-20, 0.05% BSA, 10uM D-luciferin, and 10uM ATP) are dispensed into each well of a Greiner white, solid-bottom 1536-well format plate using a flying reagent dispenser (FRD). These assay plates were then treated with 23nL of compound or DMSO using a Kalypsys pin tool, which allows for delivery of a 7-point interplate titration of each compound to the assay plates (quantitative HTS), with final compound concentrations ranging from approximately 60uM to 300pM. One microliter of firefly luciferase in 50mM Tris-acetate buffer was then delivered by FRD to each well for a final enzyme concentration of 10nM. Luciferase activity was then measured using an Envision plate reader (PerkinElmer), with an average incubation time of 5 min.
Potency is the fitted concentration of half-maximal effect.

Potency, active:
Cc1c2ccc(N(C)c3ccnc(Nc4cccc(S(N)(=O)=O)c4)n3)cc2nn1C 13 µM
c1ccc(Cc2nc3ccc(Nc4ncnc5ccccc45)cc3[nH]2)cc1 16.3 µM
COc1cc(Nc2ncc(-c3ccccc3)o2)cc(OC)c1 6.51 µM
CC(=Nc1ccc(S(N)(=O)=O)cc1)c1c(O)[nH]c2ccccc12 3.66 µM
CN(C)CCOc1ccc(-c2nc(-c3ccc4c(c3)CCC4=NO)c(-c3ccncc3)[nH]2)cc1 14.6 µM

Potency, inactive:
c1ccc(-c2[nH]ncc2-c2ccnc(-c3ccc(OCCN4CCOCC4)cc3)c2)nc1
COc1cc2ncn(-c3cc(OCc4ccccc4Cl)c(C(N)=O)s3)c2cc1OC
CCN(CC)Cc1ccc(Nc2nccc(-c3cnn4ncccc34)n2)cc1
Cc1ccc2c(-c3ccnc(Nc4ccc5c(c4)OCCO5)n3)c(-c3ccc(C(F)(F)F)cc3)nn2n1
COc1ccc2nc3c4nc5ccc(OC)cc5c4c4c(=O)[nH]c(=O)c4c3c2c1
Nc1nccc(-c2c(-c3ccc(F)cc3)ncn2C2CCC(O)CC2)n1 (stereo not given)
c1ccc(Oc2ccc(Nc3ncc(-c4ccccc4)o3)cc2)cc1
COc1ccc2ncnc(Nc3ccc(OCc4ccccc4)cc3)c2c1
CCn1c(-c2nonc2N)nc2ccncc21
COc1cccc(-n2nc(C)c3c(NN=C(C)c4ccncc4)ncnc32)c1
CCCN1CCC=C(c2ccc(Nc3nc(Nc4ccccc4C(N)=O)c4cc[nH]c4n3)c(C)c2)C1
O=C1Nc2ccc(I)cc2C1=Cc1cc(Br)c(O)c(Br)c1
COc1cc2ncn(-c3cc(OCCc4ccccc4)c(C(N)=O)s3)c2cc1OC
CS(=O)(=O)CCNCc1ccc(-c2ccc3ncnc(Nc4ccc(OCc5ccccc5)c(C(F)(F)F)c4)c3c2)o1
CCN1CCC(C(=O)Nc2n[nH]c3nnc(-c4cccc(F)c4F)cc23)CC1
NC(=O)c1ccc2c(-c3ccnc(NCCCO)n3)c(-c3ccc(F)cc3)nn2c1
Clc1ccc(-c2nn3ncccc3c2-c2ccnc(Nc3ccccc3)n2)cc1
Fc1ccc(-c2ncn(C3CCNCC3)c2-c2ccnc(Oc3ccc(F)c(F)c3)n2)cc1
CCn1c(-c2nonc2N)nc2c(C#CC(C)(C)O)nc(OC(CN)c3ccccc3)cc21 (stereo not given)
N#Cc1cccc(Nc2nccc(-c3cnn4ncccc34)n2)c1
Cc1nnc(-c2cccc(-c3ccc(C(=O)NCC4CC4)cc3)c2)o1
Cc1ccc2[nH]c(O)c(N=Nc3ccc(S(N)(=O)=O)cc3)c2c1
CCn1c(-c2nonc2N)nc2c(C#CC(C)(C)O)ncc(OC3CCNCC3)c21
Cc1cc(-c2ccccn2)cc(C)c1C=Cc1cncc(-c2nn[nH]n2)c1
NS(=O)(=O)c1ccc(N=Nc2c(O)[nH]c3ccc(C(=O)NCc4ccncc4)cc23)cc1
Fc1cccc(COc2ccc(Nc3ncnc4cc(-c5ccc[nH]5)sc34)cc2Cl)c1
CCS(=O)(=O)c1ccc(OC)c(Nc2nccc(N(C)c3ccc4c(C)[nH]nc4c3)n2)c1
FC(F)(F)CNc1nccc(-c2cnn3ncccc23)n1
NS(=O)(=O)c1ccc(N=Nc2c(O)[nH]c3cccc(CCc4ccncc4)c23)cc1
CCN1CCC(CC(=O)Nc2n[nH]c3nc(-c4cccs4)c(Br)cc23)CC1
NS(=O)(=O)c1ccc(-c2ccc3c(NC(=O)C4CC4)n[nH]c3c2)cc1
CCc1nccc2c1nc(-c1nonc1N)n2CC
COc1cc2c(cc1Nc1nc(Nc3ccsc3C(N)=O)c3cc[nH]c3n1)N(C(=O)CN(C)C)CCC2(C)C
CS(=O)(=O)CCN(CC#N)Cc1ccc(-c2ccc3ncnc(Nc4ccc(OCc5cccc(F)c5)c(Cl)c4)c3c2)o1
O=C(Nc1n[nH]c2nnc(-c3cccnc3)cc12)C1CC1
